± gives the standard deviation of the averaged measurements.
Tests used:
[1] = tested on: (+)-isopinocamphone A-neuron OSN class; assay: net action potential response of A-neuron (blank-subtracted) (spikes/s (Hz)); higher = stronger excitation; details: 10 µg on filter paper; neuron: A neuron (large spike amplitude)
Method in brief: (§1)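 Each compound was loaded at 10 μg in paraffin oil onto filter paper in a pipette and puffed for 0.5 s at 0.3 L/min into a humidified, charcoal-filtered airstream flowing at 1.8 L/min. Tungsten electrodes recorded from single sensilla on one fixed antenna of live lab-reared adult Ips typographus. The response was a spike rate in spikes/s from the A-neuron (large amplitude) or B-neuron (small amplitude), counted in AutoSpike, corrected for the pre-stimulus count and for the blank, and averaged across sensilla. Counting windows lasted 0.5 s, and 1–4 sensilla were used.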

[2] = tested on: (+)-trans-4-thujanol A-neuron OSN class; assay: as above; details: 10 µg on filter paper; neuron: A neuron (large spike amplitude)
Method in brief: as §1

[3] = tested on: (5S,7S)-trans-conophthorin A-neuron OSN class; assay: as above; details: 10 µg on filter paper; neuron: A neuron (large spike amplitude)
Method in brief: as §1

[4] = tested on: myrcene A-neuron OSN class; assay: as above; details: 10 µg on filter paper; neuron: A neuron (large spike amplitude)
Method in brief: as §1

[5] = tested on: p-cymene A-neuron OSN class; assay: as above; details: 10 µg on filter paper; neuron: A neuron (large spike amplitude)
Method in brief: as §1

[6] = tested on: lanierone-responsive B-neuron OSN class (ItypOR36); assay: net action potential response of lanierone B-neuron (blank-subtracted) (spikes/s (Hz)); higher = stronger excitation; details: 10 µg on filter paper, neuron: B neuron (small spike amplitude)
Method in brief: as §1

[7] = tested on: ipsdienol A-neuron OSN class; assay: net action potential response of A-neuron (blank-subtracted) (spikes/s (Hz)); higher = stronger excitation; details: 10 µg on filter paper; neuron: A neuron (large spike amplitude)
Method in brief: as §1

[8] = co-localized A-neuron class: (4S)-cis-verbenol
[9] = co-localized A-neuron class: (5S,7S)-trans-conophthorin
[10] = co-localized A-neuron class: (+)-isopinocamphone
[11] = co-localized A-neuron class: (+)-trans-4-thujanol
[12] = co-localized A-neuron class: ipsdienol
[13] = co-localized A-neuron class: myrcene
[14] = co-localized A-neuron class: p-cymene

| Structure (SMILES) | net action potential response [1] | net action potential response [2] | net action potential response [3] | net action potential response [4] | net action potential response [5] | net action potential response [6, 8] | net action potential response [6, 9] | net action potential response [6, 10] | net action potential response [6, 11] | net action potential response [6, 12] | net action potential response [6, 13] | net action potential response [6, 14] | net action potential response [7] |
| --- | --- | --- | --- | --- | --- | --- | --- | --- | --- | --- | --- | --- | --- |
| C=C1CCC2(C(C)C)CC12 (racemic) [(±)-Sabinene] | 0.667 ± 3.1 | 6.5 ± 5.5 | 0.667 ± 3.1 | 34 | 1.33 ± 6.4 | 0.667 ± 6.4 | -1.33 ± 1.1 | -1.33 ± 2.3 | 0.5 ± 1.9 | 1.33 ± 9.2 | -4 | -4 ± 5.3 |  |
| c1ccc2c(c1)CCO2 [2,3-Dihydrobenzofuran] | 2 ± 2 | -1.5 ± 1.9 | 1.33 ± 3.1 | -6 | 6.67 ± 5.8 | 3.33 ± 9.2 | -0.667 ± 4.2 | 0.667 ± 11 | 2.5 ± 3.4 | -3.33 ± 3.1 | -2 | 6 ± 8.7 |  |
| CC(=O)OC/C=C(\C)CCC=C(C)C [Geranyl acetate] | 0.667 ± 7 | 0 | 2 ± 7.2 | -4 | 1 ± 1.4 | -2.67 ± 7.6 | -2 ± 9.2 | -0.667 ± 2.3 | -2 ± 4.3 | -2 ± 5.3 | 0 | -2 ± 5.7 | 2 |
| CC(=O)OCCc1ccccc1 [2-Phenethyl acetate] | 0.667 ± 3.1 | 2.5 ± 4.1 | 2 ± 2 | 8 | -1.33 ± 4.6 | 5.33 ± 13 | -0.667 ± 3.1 | -1.33 ± 3.1 | 0.5 ± 4.1 | -6.67 ± 7 | -6 | -5.33 ± 2.3 | -3.33 ± 4.2 |
| CCC/C=C/CO | -1.33 ± 4.2 | 0 ± 1.6 | -0.667 ± 6.4 | -2 | 1.33 ± 1.1 | 0.667 ± 6.4 | 4.67 ± 3.1 | -0.667 ± 6.1 | 4 ± 2.8 | 2 ± 5.3 | 2 | 2 ± 2.8 |  |
| CC(=O)OCc1ccccc1 [Benzyl acetate] | 4 ± 3.5 | 0 ± 2.8 | 1.33 ± 4.2 | -4 | 0 ± 4 | 2.67 ± 6.4 | 2 ± 5.3 | 3.33 ± 6.1 | -0.5 ± 1.9 | -6.67 ± 3.1 | 0 | 0.667 ± 4.2 |  |
| CCc1ccc(O)c(OC)c1 [4-Ethylguaiacol] | -1.33 ± 2.3 | 1 ± 1.1 | 3.33 ± 4.2 | 4 | 0.667 ± 2.3 | 1.33 ± 3.1 | 0.667 ± 2.3 | 5.33 ± 1.1 | 4 ± 5.4 | -2 ± 5.3 | -8 | 0.667 ± 3.1 |  |
| C=C1CCC2CC1C2(C)C (stereo not drawn) [(-)-β-Pinene] | 8 ± 7.2 | 1 ± 1.1 | 2 ± 6 | 18 | 0.667 ± 4.6 | -0.667 ± 7.6 | 3.33 ± 3.1 | -3.33 ± 4.6 | -3 ± 4.2 | 0 ± 6 | -8 | 0 ± 7.2 |  |
| CC(=O)CC/C=C(\C)CCC=C(C)C [Geranylacetone] | 2 ± 2 | 1 ± 4.8 | 4.67 ± 7 | -2 | 3 ± 4.2 | -2 ± 2 | -2 ± 2 | -1.33 ± 4.2 | 0 ± 4.3 | -3.33 ± 5.8 | -2 | 0 ± 2.8 |  |
| CCCCCCO [1-Hexanol] | 18.7 ± 22 | 7 ± 5 | 6 ± 18 | 4 | 5.33 ± 1.1 | -0.667 ± 3.1 | 0.5 ± 3.4 | -1.33 ± 1.1 | 0 ± 1.6 | 2 ± 2 | -6 | -2.67 ± 6.1 |  |
| CC(=O)c1ccccc1 [Acetophenone] | 2.67 ± 4.2 | 2 ± 2.8 | 2 ± 2 | -2 | 4.67 ± 7.6 | 0 ± 5.3 | -3.33 ± 4.2 | -0.667 ± 2.3 | 1.5 ± 1 | -4.67 ± 3.1 | 4 | 1.33 ± 10 |  |
| C=CC(=C)CC(O)C=C(C)C (racemic) [(±)-Ipsdienol] | -4.67 ± 1.1 | -1.5 ± 1.9 | -2.5 ± 1.9 | 40 | -1.33 ± 4.2 | 2.67 ± 15 | -0.5 ± 3.4 | -2.67 ± 4.2 | 0 ± 1.6 | -4.67 ± 10 | -4 | -0.667 ± 1.1 |  |
| CCC(C)CO (racemic) [(±)-2-Methyl-1-butanol] | 0 ± 2 | 2.5 ± 6.8 | 5 ± 1.1 | 4 | 8 ± 4 | 0 ± 3.5 | 2 ± 3.3 | -2 ± 2 | 3.5 ± 3 | -1.33 ± 5 | -4 | -2 ± 4 |  |
| COc1ccccc1 [Anisole] | 2 ± 5.3 | 1 ± 4.2 | 1.33 ± 4.2 | -2 | 10.7 ± 5.8 | -1.33 ± 8.3 | 0 ± 6 | -2.67 ± 2.3 | -2.5 ± 4.1 | 2.67 ± 4.6 | 2 | -3 ± 1.4 |  |
| C=CC(=C)CCC=C(C)C [Myrcene] | -2 ± 2 | 0.5 ± 3 | 2 ± 10 | 128 | 3.33 ± 2.3 | 7.33 ± 7.6 | 0 ± 6 | 1.33 ± 9 | 2.5 ± 6.6 | 2.67 ± 4.2 | -6 | -2.67 ± 4.6 |  |
| CC1=C[C@@H](O)[C@H]2C[C@@H]1C2(C)C [(-)-trans-Verbenol] | 0.667 ± 10 | 5.5 ± 5.7 | 13 ± 20 | 6 | 2 ± 2 | -1.33 ± 9 | -3.5 ± 6 | 1.33 ± 2.3 | -2 ± 2.8 | 2 ± 4 | -4 | -2 ± 9.2 | 0.667 ± 3.1 |
| CC(C)CCO [3-Methyl-1-butanol] | 2 ± 2 | 11 ± 11 | 3.33 ± 3.1 | -2 | 7.33 ± 6.1 | 3.33 ± 2.3 | 0.667 ± 6.1 | 1.33 ± 11 | -4 ± 2.3 | -4.67 ± 6.4 | -6 | -0.667 ± 2.3 |  |
| CC[C@H]1O[C@]2(C)CCC[C@H]1O2 (racemic) [(±)-exo-Brevicomin] | -0.667 ± 4.2 | 2.5 ± 2.5 | 173 ± 40 | 6 | 0 ± 2 | 0 ± 2 | -4 ± 2 | -2 | -1 ± 1.1 | 4 ± 12 | 2 | -3.33 ± 2.3 |  |
| CC1=CC(C)(C)C=C(O)C1=O [Lanierone] | 46.7 ± 9.2 | -1.5 ± 1.9 | -1.5 ± 7 | 0 | 1.33 ± 1.1 | 135 ± 24 | 141 ± 31 | 160 ± 24 | 155 ± 24 | 121 ± 13 | 144 | 151 ± 12 |  |
| CC(C)[C@@]12CC[C@@](C)(O)[C@@H]1C2 [(+)-trans-4-Thujanol] | 11.3 ± 16 | 133 ± 37 | -1 ± 1.1 | -4 | 37.3 ± 13 | -3.33 ± 4.2 | 0 ± 5.9 | 0.667 ± 1.1 | -6.5 ± 5.5 | -0.667 ± 2.3 | 2 | -1.33 ± 3.1 |  |
| CC(C)=CCC/C(C)=C/C=O [Citral (E/Z mix)] | 0.667 ± 5 | 0.5 ± 1.9 | 2 ± 7.2 | 2 | -2 ± 2 | -1.33 ± 4.6 | -3.33 ± 4.2 | 1.33 ± 4.2 | 2 ± 8.2 | -5.33 ± 7.6 | 0 | -0.667 ± 4.2 |  |
| C[C@]12CCC[C@](C)(OC1)O2 (racemic) [(±)-Frontalin] | 2 ± 5.3 | 1 ± 3.5 | 96 ± 57 | -8 | 1.33 ± 1.1 | -1.33 ± 8.1 | -2 ± 2 | 0 ± 7.2 | 0.5 ± 4.1 | 0 ± 4 | 0 | -4 ± 4 |  |

From the supplement of paper PMC11577813, “Eurasian spruce bark beetle detects lanierone using a highly expressed specialist odorant receptor, present in several functional sensillum types” (BMC Biology, 2024)
